High-throughput results deposited in PubChem BioAssay by National Center for Advancing Translational Sciences (NCATS).
GLP-1R inv ag – GLP-1 receptor (human) inverse agonism. 1.6% of 410,000 active. HEK293 GLP-1R CRE-luciferase, luminescence, 24 h; GLP-1R form is constitutively active. AID 624417. P43220. Potency, µM (top dose mostly 38.3 µM), for inactives: at the highest dose activity change, negative = inhibition, usual class: inhibitors; also: % is scaled to controls: 0 for no effect and ±100 for the full control effect; nearly all actives have a fitted effect of over 55% in size
Target sequence (P43220 whole entry, looked up): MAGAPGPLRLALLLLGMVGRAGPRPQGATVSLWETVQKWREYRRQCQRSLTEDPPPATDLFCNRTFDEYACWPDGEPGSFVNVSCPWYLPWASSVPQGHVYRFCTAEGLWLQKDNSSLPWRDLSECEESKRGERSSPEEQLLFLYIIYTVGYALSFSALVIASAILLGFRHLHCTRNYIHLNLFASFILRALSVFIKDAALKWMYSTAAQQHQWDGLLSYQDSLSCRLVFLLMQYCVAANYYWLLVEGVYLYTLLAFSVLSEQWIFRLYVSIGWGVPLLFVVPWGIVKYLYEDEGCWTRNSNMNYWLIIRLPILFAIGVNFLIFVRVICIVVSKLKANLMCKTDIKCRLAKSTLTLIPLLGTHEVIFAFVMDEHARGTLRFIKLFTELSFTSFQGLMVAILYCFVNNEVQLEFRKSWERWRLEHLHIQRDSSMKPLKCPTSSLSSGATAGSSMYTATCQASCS
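Inverse agonism was detected as reduced cAMP-driven luciferase luminescence after 24 h compound treatment. The cells were HEK293 clones expressing constitutively active human GLP-1R with the reporter. Reporter-only and GPR119 cell lines served as counterscreen controls.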
RGS4 inhibitor – human RGS4 inhibition; P49798; Transcreener GDP fluorescence polarization, RGS4-accelerated GTP hydrolysis; Potency, µM (top dose mostly 114 µM), inactives show at the top dose activity change, negative = inhibition, most hits filed as inhibitors; 0.039% of 390,000 active; also: % is scaled to controls: 0 for no effect and ±100 for the full control effect; nearly all actives have a fitted effect of over 75% in size
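MLSMR compounds (23 nl, pin-transferred) preincubated 10 min at room temperature with a 500nM (2x) first reagent, then RGS4 at 900nM (2x) plus Transcreener GDP mix added; fluorescence polarization (620/688 nm) read before and after 90 min at 30 °C.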
PTHR1 agonist – activates the human parathyroid hormone receptor PTHR1 | 0.075% of 410,000 active | Potency, µM (top dose mostly 115 µM), for inactives: at the highest dose activation, usual class: activators | Q03431 | AID 743266 | HEK293 GP2 PTHR1 cells, GloSensor cAMP luminescence, 1 h; also: nearly all actives have a fitted effect of over 55% in size
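HEK-293-derived GP2 cells expressing PTHR1 and a GloSensor cAMP reporter, 3,000/well, plated overnight, given luciferin plus IBMX (each 0.5 mM as added) for 1 h at 37 °C, then compound for 1 h at 37 °C. Luminescence was read after 15 min at room temperature.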
GLP-1R agonist – activates the human GLP-1 receptor; Potency, µM (top dose mostly 45.6 µM), inactives show top-dose activation, hits mostly activators; P43220; 0.007% of 380,000 active; HEK293 GLP-1R CRE-luciferase, luminescence, 4-6 h; cells express a hypersensitive GLP-1R form; also: % of control where 0% means no effect
HEK293 tox – cytotoxic in the GLP-1 receptor inverse agonist counter-screen | HEK293 cAMP-luciferase reporter cells, luminescence, 24 h | Potency, µM (series often up to 38.3 µM), for inactives: top-dose activity change, negative = inhibition, usual class: inhibitors | 0.13% of 410,000 active | AID 624418;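 also: loss of luciferase light is scored as toxicity; % is scaled to controls: 0 for no effect and ±100 for the full control effect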
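MLSMR compounds, 24 hr on cells at 37 deg C/5% CO2; luminescence after luciferase reagent (12 min RT). Inhibition counted as the undesired cytotoxic outcome.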
An asterisk follows results filed as active; i = inactive; ? = inconclusive; nt = no result shown; [ ] = remark or other dose. Most compounds without a hit are left out; they make up all but 1.7% or so of the library. Calls follow the shape of the dose curve; as a rule, active = well fitted curve in the direction sought with a large enough effect; inconclusive = small, poorly fitted or top-dose-only effect, or another doubt; inactive = no such curve, though single readings can be large; an effect the other way counts as inactive or inconclusive. Potency is read from the fitted curve at half-maximal effect.

SMILES	GLP-1R inv ag	RGS4 inhibitor	PTHR1 agonist	GLP-1R agonist	HEK293 tox
O=C(Nc1ccc(C(=O)N2CCCCC2)cc1)C1CCC1	5.8%	-16.3%	i	8.8%	-12.0%
CCC(CCCO)CCC[C@H](C)CCC1OCCO1 (stereo not given in full)	8.91µM*	0.8%	-1.7%	-2.6%	17.1%
COc1ccccc1NS(=O)(=O)c1ccc(C)c(NC(=O)NC2CCCCC2)c1	11.2µM*	7.5%	-40.9%	5.1%	-8.3%
CCCn1c(NC(=O)c2ccccc2)nc2ccccc21	11.2µM*	-16.8%	-28.1%	6.0%	?
S=c1[nH]cnc2sc(-c3ccccc3)cc12	-6.0%	-49.7%	-18.6%	1.4%	5.62µM*
O=C1CCCC/C1=N\Nc1ccc(OCc2ccccc2)cc1	2.82µM*	-14.4%	-22.2%	4.7%	-23.2%
COc1ccc(NC(=O)NCCCCc2ccccc2)cc1	6.31µM*	25.9%	i	1.2%	1.2%
CS(=O)(=O)N(CC(=O)NCCSCc1c(F)cccc1Cl)c1ccc2c(c1)OCO2	0.5%	-9.1%	-9.8%[57.5 µM]	8.0%	-11.9%
CCCc1[nH]c2ccc(C#N)cc2c1CCC	10µM*	-8.3%	-9.8%	-1.6%	?
O=C(CN1CCN(S(=O)(=O)c2ccccc2)CC1)Nc1cccc(C(F)(F)F)c1	4.47µM*	-47.6%	-21.0%	2.8%	-26.1%
COc1ccc(NC(=O)CN(C)C(=O)c2cccc(S(=O)(=O)N3CC4(C)CC3CC(C)(C)C4)c2)cc1 (stereo not given)	11.2µM*	-3.5%	-24.6%	20.6%	-22.3%
CCOc1ccc(NC(=O)Cn2c(=O)n(CC(=O)NCCc3ccccc3)c(=O)c3sccc32)cc1	7.4%	5.8%	i	nt	1.7%
O=C1c2ccccc2-c2onc3ccc(NCc4ccco4)c1c23	?	?	-32.8%	14.7%	11.2µM*
CCc1ccccc1NC(c1nnc(-c2cccc(F)c2)o1)c1ccc(F)cc1Cl (stereo not given)	11.2µM*	2.9%	i	nt	-1.0%
CCCCN1CC(c2nc3ccccc3n2CCCCOc2ccc(C)c(C)c2)CC1=O (stereo not given)	?	31.9%	-13.9%	nt	-20.7%
COc1ccc(CN2C(=O)C(CC(=O)NC3CC3)CC(C(=O)N3CCOCC3)=C2C)cc1 (stereo not given)	18.6%	nt	-15.6%	-1.4%	-1.6%
O=C(O)c1c(-c2ccccc2)oc2ccc(OCc3c(F)cccc3Cl)cc12	4.2%	-8.1%	i	nt	0.6%
Cc1ccccc1CNC(=O)c1oc2c(c1C)-c1nn(Cc3ccc(Cl)cc3)cc1CC2	10µM*	-17.4%	-29.7%	nt	0.9%
CCC/C(=C1/c2ccccc2C(=O)N1c1ccccc1)c1ccc2c(c1)OCCO2	?	-5.1%	i	8.1%	-9.5%
O=C(c1cc(-c2ccccc2)nc2ccccc12)N1N=C(C(F)F)CC1(O)C(F)F (stereo not given)	-12.0%	-5.7%	-29.9%	-1.5%	-16.0%
Cc1ccc(C)c2[nH]c(=O)c(C(c3nnnn3Cc3ccco3)N3CCc4ccccc4C3)cc12 (stereo not given)	10µM*	-27.9%	-9.7%[57.5 µM]	-0.9%	-13.7%
COc1cccc(NC(=O)N2CCc3nc(NCc4cccc(Oc5ccccc5)c4)ncc3C2)c1	10µM*	nt	-87.1%	-0.8%	-22.1%
O=C(Nc1ccc([N+](=O)[O-])cc1)C(c1ccccc1)c1ccccc1	2.24µM*	nt	-24.1%	-1.6%	-17.6%
Cc1c2cnn(CC(=O)N3CCN(c4ccc(F)cc4)CC3)c(=O)c2c(C)n1Cc1ccccc1F	13.4%	6.3%	-22.7%	nt	0.3%
Cc1ccc(CNC(=O)c2c3c(nc4ccccc24)C(=O)N(C2CCCCC2)C3)cc1	11.2µM*	4.0%	-19.8%	nt	-5.3%
CC1=NN(C(=O)CSCc2ccccc2)C(O)(c2ccc(Cl)cc2)C1 (stereo not given)	?	-17.5%[56.9 µM]	-95.3%	-4.3%	17.4%
COc1ccc(OC)c2[nH]c(=O)c(CCNC(=O)c3cccs3)cc12	-5.0%	-0.3%	i	-3.3%	8.5%
Cc1cc(C)cc(NC(=O)Nc2cc(S(=O)(=O)N(C)C)ccc2C)c1	10µM*	14.5%	i	11.8%	5.6%
CCCCCCCCN1C(=O)[C@H](CC(=O)NCc2cccc(C(F)(F)F)c2)C[C@@]2(C(=O)OC)CC(C)(C)CC=C12	?	nt	-12.4%	nt	-20.5%
